Structures are written as SMILES. In all, about 3,400 compounds went through this assay and about 840 (25%) were called active. Roughly 11% stayed inconclusive and do not appear here. Not all results are given here. Results with a measured potency or affinity are listed apart. Unmarked numbers belong to inactive results.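 The calls were made as follows: active = fitted half-maximal concentration of signal decrease at or below twice the sample's top tested concentration; inconclusive = flat curve between -70 and -30 percent, or poor fit; inactive = flat within 30 percent, signal rise, or potency above limit.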

The nature of this experiment: T. gondii growth inhibition with IFN-gamma, dose response, cell-based, ME49Luc, HeLa, luciferase, 72 h (AID 1259418). The conditions noted are these: T. gondii ME49Luc in IFN-y HeLa, hits give low values, -100% = high-dose IFN-γ control wells; at 19.5 µM unless noted.
Consider `CCc1ccccc1Nc1ncnc2c1cnn2-c1ccc(C)cc1C`, for which the max activity is 12.3% [at 0.68 µM]. For the molecule `COc1ccc(OC)c(S(=O)(=O)N2CCC[C@@H]2C(=O)NCCc2csc(C)n2)c1`, the max activity was 4.67%.

As for `COc1cccc(-c2nc3c(s2)CN(S(=O)(=O)c2ccc(C(C)C)cc2)CC3)c1`, the max activity was -7.98% [at 2.6 µM]. In the case of `Cc1cccc(-c2nc(Cn3nnc(-c4nc(-c5ccc(F)cc5)no4)c3C)c(C)o2)c1` it was 16.4% [at 10 µM]. In the case of `OC[C@H]1O[C@@H](n2cnc3c(NC4CCCC4)nc(Cl)nc32)[C@H](O)[C@@H]1O` it was 22.4%. On to `Cc1ccc2[nH]c(C(=O)N3CCCC3)c(NC(=O)c3ccc(Cl)cc3)c2c1`, for which the max activity was 45.1% [at 5 µM]. As to `COc1ccccc1-c1nc(Cn2nnc(-c3nc(-c4ccc(C)c(C)c4)no3)c2C)c(C)o1`, the max activity was 8.96% [at 0.68 µM]. In the case of `Cc1cccc(C(=O)Nc2c(C(=O)N3CCN(c4ccccn4)CC3)[nH]c3ccc(C)cc23)c1` it was -10.7% [at 5 µM]. Regarding `CN(C)CCOCC12CCCOC1CCN(C(=O)c1cccn1C)C2` (stereo not drawn), the max activity is 9.21%. Regarding `O=C(CC1Nc2c3ccccc3nc(=S)n2C1=O)NC1CCCCC1` (stereo not drawn), the max activity is 24.9% [at 0.68 µM]. Regarding `O=C(Cn1c(=O)c(S(=O)(=O)c2ccccc2)cc2ccccc21)NCc1ccco1`, the max activity is 8.5% [at 0.16 µM]. In the case of `O=C(NCc1cccnc1)C1CCN(Cc2cc3ccccc3n2Cc2ccccc2)CC1` it was 21.3% [at 1.35 µM]. For the molecule `CCN1CCCC1CNC(=O)C1CCN(Cc2cc3ccccc3n2Cc2cccc(Cl)c2)CC1` (stereo not drawn), the max activity was 22% [at 10 µM]. With `CCN1CCCC1CNC(=O)C1CCN(Cc2cc3ccccc3n2Cc2ccc(Cl)cc2)CC1` (stereo not drawn), the max activity is 9.45%.

For `O=C(NCc1cccnc1)C1CCN(Cc2cc3ccccc3n2Cc2cccc(F)c2)CC1`, the max activity was 12.1% [at 0.16 µM]. In the case of `CCN1CCCC1CNC(=O)C1CCN(Cc2cc3ccccc3n2Cc2ccccc2C)CC1` (stereo not drawn) it was 14% [at 2.6 µM]. With `O=C(C1CCN(Cc2cc3ccccc3n2Cc2cccc(F)c2)CC1)N1CCCC1` the figure was 8.62%; with `Cc1cccc(Cn2c(CN3CCC(C(=O)NCc4cccnc4)CC3)cc3ccccc32)c1`, 15.7% [at 10 µM]; with `CCc1nc(OCC(=O)Nc2ccc(Cl)c(Cl)c2)c2ccccc2n1`, -17.2%. With `Cc1ccc(CNC(=O)Nc2ccc(-c3nc(-c4cc(C)ccc4C)co3)cc2)cc1` the figure was -8.13% [at 5 µM]; with `COc1ccc(CC(=O)N2CCC3(CC2)Nc2cc(OC)ccc2-n2cccc23)cc1`, 20.2% [at 10 µM]; with `COc1ccc(-c2nc(Nc3ccc(Br)cc3F)c3ccccc3n2)cc1`, 21.7%. `O=C(NCCc1csc(-c2ccccc2)n1)[C@H]1CSCN1C(=O)COc1ccccc1`: the max activity is 9.43%. With `Cc1ccc2c(c1C)-n1cccc1C1(CCN(C(=O)c3cccc(Cl)c3)CC1)N2` the figure was 6.45%; with `O=C(C1CCCCC1)N1[C@@H](CO)[C@@H]2c3ccccc3N(S(=O)(=O)c3ccccc3)C[C@@H]21`, 38.7%; with `O=C(C1CCCCC1)N1[C@H](CO)[C@@H]2c3ccccc3N(S(=O)(=O)c3ccccc3)C[C@@H]21`, 26.4%.

For the molecule `O=C(NCc1cncc2c1CCN(Cc1cccc(F)c1)C2)C1CC1`, the max activity was 11.5%.

Turning to `O=C(CCc1ccccc1)Nc1ccc(-c2nc(-c3ccccc3)co2)cc1`, the max activity was 120% [at 10 µM]. In the case of `O=C(c1cccc(F)c1)N1CCCCN2[C@H](CO)[C@H](c3ccc(C#CC4(O)CCCC4)cc3)[C@H]2C1` it was -28.8% [at 21 µM]; in that of `O=C(c1cccc(F)c1)N1CCCCN2[C@H](C1)[C@H](c1ccc(C#CC3(O)CCCC3)cc1)[C@@H]2CO`, -13.9% [at 2.6 µM]. Consider `O=C(Nc1cccc(F)c1)N1CCCCN2[C@H](C1)[C@@H](c1ccc(C#Cc3cccnc3)cc1)[C@@H]2CO`, for which the max activity was -8.44% [at 0.6 µM]. For `CCN(CCCNc1nc(-c2ccc(OC)cc2)nc2ccccc12)c1cccc(C)c1`, the max activity is 21.1%.

As for `COc1ccc(NC(=O)CN2CCC3(CC2)N=C(c2ccc(F)cc2)C(=O)N3)c(OC)c1`, the max activity was -31.1% [at 0.35 µM]. In the case of `COc1ccc(-c2nc(N3CCN(Cc4ccc5c(c4)OCO5)CC3)c3ccccc3n2)cc1` it was 17.4% [at 2.6 µM]. In the case of `Cc1ccc(N2CCN(c3nc(-c4ccc(Cl)cc4)nc4ccccc34)CC2)c(C)c1` it was 25.4%. As for `CCOc1ccccc1NC(=O)COc1nc(CC)nc2ccccc12`, the max activity is -13.2% [at 0.35 µM].

Take `O=C(NC1CCCC1)N1CCCCN2[C@@H](CO)[C@@H](c3ccc(-c4cccnc4)cc3)[C@@H]2C1`: the max activity was 33.9%. In the case of `O=C(NC1CCCC1)N1CCCCN2[C@H](CO)[C@@H](c3ccc(-c4cccnc4)cc3)[C@H]2C1` it was 11.4%; in that of `COc1ccc(-c2nc(NC(C)CCc3ccccc3)c3ccccc3n2)cc1` (stereo not drawn), 13.7%; in that of `CCOc1ccc(S(=O)(=O)N2CCc3nc(-c4ccc(OC)cc4)sc3C2)cc1`, -25.8% [at 0.16 µM]. In the case of `Cc1nc(-c2ccc(F)cc2)sc1-c1ccc(SCc2ccccc2F)nn1` it was -39.8%; in that of `Clc1ccc(-c2nc(NCCCN3CCc4ccccc4C3)c3ccccc3n2)cc1`, -15.5% [at 0.16 µM]. In the case of `Cc1nc(OCC(=O)Nc2ccc(F)c(Cl)c2)c2ccccc2n1` it was 21% [at 0.68 µM]. On to `COC(=O)/C=c1\sc2nc(=O)c(C)nn2c1=O`, for which the max activity was 25.1% [at 10 µM].

Turning to `Cc1nc(-c2ccc(F)cc2)sc1-c1ccc(SCc2ccc(Cl)cc2Cl)nn1`, the max activity is -14.7% [at 5 µM]. In the case of `Cc1cccc(CSc2ccc(-c3sc(-c4ccc(F)cc4)nc3C)nn2)c1` it was -11.3% [at 0.35 µM]; in that of `Cc1cccc(OCC(=O)Nc2ccc(-c3nc(-c4ccccc4)co3)cc2)c1C`, -18.6% [at 2.6 µM]. For the molecule `COc1cccc(-c2ccc([C@H]3[C@H](CO)N4C(=O)CN(C(=O)c5cccnc5)C[C@@H]34)cc2)c1`, the max activity is 25.9%. With `O=C(c1cnccn1)N1CC(=O)N2[C@H](CO)[C@@H](c3ccc(/C=C/c4ccccc4)cc3)[C@H]2C1` the figure was 28.4%. In the case of `Cc1ccccc1-c1ccc([C@@H]2[C@H](CO)N3C(=O)CN(C(=O)c4ccncc4)C[C@@H]23)cc1`, the max activity is 29.6%. Turning to `Cc1ccccc1-c1ccc([C@H]2[C@@H](CO)N3C(=O)CN(C(=O)c4ccncc4)C[C@@H]23)cc1`, the max activity is 27.7%. In the case of `COc1cccc(-c2ccc([C@@H]3[C@H]4CN(C(=O)c5cccnc5)CC(=O)N4[C@H]3CO)cc2)c1` it was 12.1%; in that of `O=C(CCC1N=C2c3ccccc3N=C(SCc3cc(=O)n4ccccc4n3)N2C1=O)NCc1ccc(F)cc1` (stereo not drawn), 26.8%; in that of `COc1ccc(-c2noc(-c3nnn(Cc4nc(-c5ccccc5OC)oc4C)c3C)n2)cc1OC`, 11.4% [at 0.16 µM]. `COc1ccc(-c2nc3c(s2)CN(C(=O)Nc2ccc(C)cc2)CC3)cc1OC`: the max activity is -13% [at 0.35 µM].

As to `O=C1CCc2cc(S(=O)(=O)NCc3cccn3Cc3ccccc3F)ccc2N1`, the max activity is 12.6%. In the case of `CCOC(=O)CSC1=Nc2ccccc2C2=NC(CCC(=O)NCc3ccc4c(c3)OCO4)C(=O)N12` (stereo not drawn) it was 25.7% [at 2.6 µM]; in that of `Cc1nc(OCC(=O)Nc2ccc(Cl)c(C(F)(F)F)c2)c2ccccc2n1`, 27.7% [at 0.35 µM]; in that of `COc1ccc(-c2nc3c(s2)CN(C(=O)Nc2cc(C)ccc2OC)CC3)cc1`, 17%. With `O=C(c1cnccn1)N1CC(=O)N2[C@H](C1)[C@H](c1ccc(-c3cccc(F)c3)cc1)[C@@H]2CO` the figure was 32.8%; with `O=C(c1cnccn1)N1CC(=O)N2[C@H](CO)[C@@H](c3ccc(-c4cccc(F)c4)cc3)[C@H]2C1`, 46.4%; with `Cc1oc(-c2cccc(Cl)c2)nc1CN1CCN(C(=O)NC2CCCCC2)CC1`, 20.5% [at 1.35 µM]. `CCOC(=O)Cc1ccc(NC(=O)Nc2ccc(-c3nc(-c4cc(C)ccc4C)co3)cc2)cc1`: the max activity was 5.78%. In the case of `O=C(NCCc1csc(-c2ccccc2)n1)[C@H]1CSCN1C(=O)CCc1ccccc1` it was 14.8% [at 5 µM]; in that of `Cc1nc(OCC(=O)Nc2cccc(C(F)(F)F)c2)c2ccccc2n1`, -11.8% [at 2.6 µM]; in that of `Cc1cccc(-c2nc(CN(c3ccccc3)S(=O)(=O)c3cccs3)c(C)o2)c1`, -12.1% [at 1.35 µM].

In the case of `CCOc1ccc(N(Cc2nc(-c3cccc(Cl)c3)oc2C)S(=O)(=O)c2cccs2)cc1`, the max activity is 19.9%. Consider `Cc1ccc(N(Cc2nc(-c3cccc(C)c3)oc2C)S(=O)(=O)c2cccs2)cc1`, for which the max activity was -8.42% [at 0.16 µM].

For `COc1ccc(-c2nc(N3CCCc4ccccc43)c3ccccc3n2)cc1`, the max activity was 23.2% [at 10 µM]. In the case of `O=C(NCCc1ccccc1)Nc1ccc(-c2nc(-c3ccccc3)co2)cc1` it was 87.9%. In the case of `O=C(CC1Nc2c3ccccc3nc(=S)n2C1=O)NCc1cccc(Cl)c1` (stereo not drawn) it was -20.4% [at 2.6 µM]; in that of `COc1ccc(-c2nc(N3CCN(c4ccccn4)CC3)c3ccccc3n2)cc1`, -11.1% [at 0.35 µM]; in that of `COCC#Cc1ccc([C@H]2[C@H](CO)N3CCCCN(C(=O)NC4CCCC4)C[C@@H]23)cc1`, 30.1%.

Values taken from PubChem BioAssay AID1259418 (Broad Institute, 2018).
